Screening data (PubChem)
MITF TRPM1 HTS – increases MITF-driven TRPM1 promoter luciferase signal; activation, % at 12.5 µM; SK-MEL-5 TRPM1-promoter luciferase, 24 h; % of positive control, neutral wells = 0; 0.75% of 300,000 active;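 active = mean activation of at least 80% with every replicate also reaching 80%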;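 also: 0% = neutral control wells and 100% = parthenolide positive control wells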
NSD2 HMT inh – inhibitors of human histone methyltransferase NSD2. O96028. NSD2 peptide methylation, AlphaScreen, 120 min. inhibition, % at 12.5 µM. 0.54% of 310,000 active
Wnt bcat act – activators of Wnt/beta-catenin signaling; 1.2% of 300,000 active; activation, % at 9.35 µM; Wnt/beta-catenin reporter cell assay, activator, plate reader; in the data active = activation above about 30%, passing the limit was not always enough;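 also: 0% = neutral control wells and 100% = positive control wells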
GSIS activator – primary screen for activators of insulin secretion dependent on glucose, INS-1E cells, GLuc reporter luminescence; INS-1E GLuc reporter insulin secretion, 2-3 h; activation, % at 16.6 µM; 0.61% of 370,000 active;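 active = lowest replicate activation of at least 40%, so every replicate reaches that level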;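 also: 0% = median of neutral control wells and 100% = median of IBMX positive control wells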
Dyrk1A ADPGlo – inhibitors of rat Dyrk1A kinase; ADP-Glo luminescence, NFATc1 peptide; inhibition, % at 12.5 µM; 0.43% of 310,000 active;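 also: plate controls were vehicle with enzyme for no effect and no enzyme for full effect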
miR122 inh – inhibitors of miR-122 in Huh7 cells | AID 602342 | activation (reporter increase), % at 12.5 µM | 0.3% of 340,000 active | Huh7 miR-122 Renilla luciferase sensor, 48 h; neutral wells = 0, positive control = 100;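 active = mean replicate activation score at least 90 and every replicate individually at or above 90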;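 also: higher luciferase means less miR-122 activity so hits act as miR-122 inhibitors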
Numbers without * were called inactive; [ ] = another dose, or the depositor's remark. Most compounds without a hit are left out; they make up all but 2.4% or so of the library. Rule as the data show it, unless noted: active = inhibition above about 50%; inactive = the rest.

For COC(=O)c1cnn(-c2nc(-c3ccccc3)cs2)c1N the results were MITF TRPM1 HTS 66, NSD2 HMT inh -2, Wnt bcat act 12, GSIS activator 45*, Dyrk1A ADPGlo -2 and miR122 inh 0.
Screening O=C(O)C1CC(=O)N(c2ccc(F)cc2)C1 (centres undefined) returned NSD2 HMT inh 1, Wnt bcat act 6, Dyrk1A ADPGlo -1 and miR122 inh -1.
COCC(=O)N1C[C@H](C)[C@@H](OC)CN(C)C(=O)c2cc(NC(=O)c3cnccn3)ccc2OC[C@@H]1C was read as GSIS activator 23.
`COc1ccc(S(=O)(=O)N(C)C[C@H]2Oc3ccc(NS(=O)(=O)c4c(C)noc4C)cc3C(=O)N([C@@H](C)CO)C[C@H]2C)cc1` gave GSIS activator -4 and miR122 inh 3[16.7 µM].
CCCC#Cc1cnc2c(c1)C(=O)N([C@H](C)CO)C[C@H](C)[C@H](CN(C)Cc1ccccc1)O2 was read as GSIS activator -1.
`COc1ccc(C(=O)c2sc(Nc3ccccc3)nc2N)cc1` gave NSD2 HMT inh -2, Wnt bcat act -1, GSIS activator 32 and Dyrk1A ADPGlo -1.
`CN(C)S(=O)(=O)c1ccc(C(=O)OCCc2ccccc2)cc1` gave MITF TRPM1 HTS 21, NSD2 HMT inh -8, Wnt bcat act 0, GSIS activator 18, Dyrk1A ADPGlo -4 and miR122 inh -2.
COc1ccc(NC(=O)N(C)C[C@@H]2Oc3ccc(NC(=O)Nc4ccccc4)cc3C(=O)N([C@H](C)CO)C[C@@H]2C)cc1 was read as GSIS activator -16 and miR122 inh -2[16.7 µM].
Screening Cc1ccc(-c2noc(-c3ccccc3F)n2)cc1 returned MITF TRPM1 HTS 12, NSD2 HMT inh -3, Wnt bcat act 57*, GSIS activator -4, Dyrk1A ADPGlo -3 and miR122 inh 6.
Screening CO[C@H]1CC[C@H]2CCN(C)C(=O)[C@@H](C)N(C)C(=O)c3cc(C#N)ccc3OC[C@H]1O2 returned GSIS activator -7.
Screening COc1ccc(NC(=O)c2cc3ccccn3n2)cc1 returned Wnt bcat act 31*, GSIS activator -4 and Dyrk1A ADPGlo 4.
CC[N+](C)(CC)CCC/C(=N/O)C(O)(c1ccccc1)c1ccccc1 was read as NSD2 HMT inh 0, Wnt bcat act 33*, GSIS activator 0 and miR122 inh -7.
Screening O=C(/C=C/c1cc(Br)ccc1O)c1ccco1 returned MITF TRPM1 HTS -50, Wnt bcat act -19, GSIS activator -48, Dyrk1A ADPGlo 8 and miR122 inh 195*.
`CCOC(=O)CSc1nc2cc(C)cc(C)c2cc1C#N` gave MITF TRPM1 HTS 43, NSD2 HMT inh -4 and miR122 inh 5.
Screening CN1C(=O)C2C3c4ccccc4C(c4ccccc43)[C@@H]2C1=O (some centres undefined) returned MITF TRPM1 HTS -2, NSD2 HMT inh -1, Wnt bcat act -2, GSIS activator 71* and Dyrk1A ADPGlo -1.
Screening O=C(NC1CCC1)[C@H]1[C@H](CO)[C@H]2Cn3c(ccc(-c4ccccc4)c3=O)[C@@H]1N2CC1CC1 returned GSIS activator -2 and miR122 inh 7[16.7 µM].
Screening COCC(=O)N1C[C@@H](C)[C@H](OC)CN(C)C(=O)c2ccc(NS(C)(=O)=O)cc2OC[C@@H]1C returned GSIS activator 24.
Screening Oc1ccc(N=Nc2ccccc2)cc1 returned MITF TRPM1 HTS 91*, NSD2 HMT inh 9, Wnt bcat act 34*, GSIS activator -20, Dyrk1A ADPGlo -2 and miR122 inh -10.
`COc1ccccc1-c1nc(-c2ccc(C)nc2OC)no1` gave NSD2 HMT inh 0, Wnt bcat act 61*, Dyrk1A ADPGlo -7 and miR122 inh -11.
Cc1cnc(NC(=O)CCCNC(=O)c2ccc(Cl)cc2)s1 was read as MITF TRPM1 HTS 38, NSD2 HMT inh -2, Wnt bcat act 52*, GSIS activator 2, Dyrk1A ADPGlo -1 and miR122 inh 10.
`COc1cc(SC)ccc1C(=O)Nc1ncc(Cl)cc1Cl` gave MITF TRPM1 HTS 16, NSD2 HMT inh -2, Wnt bcat act 70*, GSIS activator 6 and Dyrk1A ADPGlo 3.
COc1ccc(/C=N/Nc2nccnc2Cl)c(OC)c1 was read as MITF TRPM1 HTS 88*, NSD2 HMT inh -2, GSIS activator 22 and Dyrk1A ADPGlo -2.
C[C@H]1CN([C@@H](C)CO)C(=O)Cc2cc(NC(=O)Cc3ccccc3)ccc2O[C@H]1CN(C)C(=O)Nc1ccc(F)cc1 was read as GSIS activator 0 and miR122 inh -5[16.7 µM].
`Cc1onc(-c2ccccc2Cl)c1C(=O)N1CCN(c2nc3ccccc3s2)CC1` gave MITF TRPM1 HTS -22, NSD2 HMT inh 6, Wnt bcat act 44*, Dyrk1A ADPGlo -6 and miR122 inh -5.
Screening c1ccc(OCCOc2ncnc3sccc23)cc1 returned MITF TRPM1 HTS 41, NSD2 HMT inh 20, Wnt bcat act 42*, Dyrk1A ADPGlo -5 and miR122 inh 0.
`COc1ccc(C(=O)NCCc2cc3ccc(C)c(C)c3[nH]c2=O)cc1OC` gave MITF TRPM1 HTS -4, NSD2 HMT inh 2, Wnt bcat act -2, GSIS activator 2 and Dyrk1A ADPGlo 2.
Screening O=C1C(Oc2ccccc2)C(c2ccc3c(c2)OCO3)N1CCc1ccc(F)cc1 (centres undefined) returned MITF TRPM1 HTS -4, NSD2 HMT inh -2, Wnt bcat act -2, GSIS activator -2, Dyrk1A ADPGlo 2 and miR122 inh 238*.
For CC1CCN(C(=O)c2cc3ccccc3c(=O)o2)CC1 the results were MITF TRPM1 HTS -3, NSD2 HMT inh -2, Wnt bcat act 14, GSIS activator -5, Dyrk1A ADPGlo 5 and miR122 inh -5.
`COc1ccc(/C(N)=N/OC(=O)C2CCCCC2)cc1` gave MITF TRPM1 HTS 47, NSD2 HMT inh -4, Wnt bcat act 40*, GSIS activator -5, Dyrk1A ADPGlo 17 and miR122 inh -1.
`c1ccc(C2=NCCCO2)cc1` gave NSD2 HMT inh -3, Wnt bcat act -3 and miR122 inh -7.
Screening Cc1ccccc1NC(=O)c1ccc(NS(=O)(=O)c2cc(C(C)(C)C)cc(C)c2C)cc1 returned MITF TRPM1 HTS 5, NSD2 HMT inh -1, Wnt bcat act -1, GSIS activator -1, Dyrk1A ADPGlo -3 and miR122 inh 321*.
Screening COc1ccc2c3c([nH]c2c1)[C@@H](CO)N(C)CC31CCN(S(=O)(=O)c2cccc(F)c2)CC1 returned GSIS activator -2.
